Sampled rows, rich in hits. Any-hit rate of the full collection: about 2.8%.
IP6K1 inhibitor – Primary qHTS assay for small molecule inhibitors of Inositol hexaphosphate kinase 1 (IP6K1) | Inositol hexakisphosphate kinase 1 (Homo sapiens), Q92551 | IP6K1 kinase, ADP-Glo luminescence, 2 h; stronger effect = lower value | activity change, % (series mostly up to about 58 µM) | 140,000 tested, 0.81% active | AID 1645851, 2021; in the data active = activity change below about -25%; note: % is set by controls: 0 for no effect and ±100 for the full control effect
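ADP-Glo luminescence measures ADP made by human IP6K1 during a 2 h RT reaction with ATP/IP6 (mix at 1.3 mM/130 uM); top library doses 57.5 and 19.1 uM final.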
KDM5B inh – Primary screen for KDM5B Histone Demethylases FDH-coupled qHTS; Lysine-specific demethylase 5B (Homo sapiens), Q9UGL1; KDM5B demethylase, FDH-coupled NADH fluorescence (FDH is formaldehyde dehydrogenase); Potency, µM (series often up to 57.7 µM), usual class: inhibitors; 220,000 tested, 2.6% active; AID 1347165, 2019; note: potency is the fitted concentration of half-maximal effect; 0% is about no effect; nearly all actives have a fitted effect of over 70% in size
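qHTS format, multiple compound concentrations. Buffer 50 mM HEPES pH 7.5/0.01% Tween-20; 200 nM KDM5BΔAP final; 10 min compound preincubation; substrate-mix levels 12.5 µM peptide, 25 µM α-KG, 0.25 mM NAD⁺; 30 min RT; ΔRFU.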
HEK293 viab – GF-AFC viability counterscreen for inhibitors of alpha-synuclein gene (SNCA) expression. HEK-293-SNCA-luc viability, GF-AFC fluorescence, 24 h. Potency, µM (series often up to 57.1 µM), for the others: at the highest dose activity change, negative = cytotoxicity, actives largely listed as cytotoxic. 150,000 tested, 0.12% active;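 note: potency is the fitted concentration of half-maximal effect; 0% = DMSO-treated cells and -100% = medium-only wells without cells; nearly all actives have a fitted effect of over 30% in size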
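HEK-293-SNCA-luc cells (1500/well) plated 24 h, then exposed 24 h to a dilution series; GF-AFC added 30 min at 37C, fluorescence 405/540 nm; normalised to medium-only and DMSO wells, Hill fit.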
SNCA expr inh – Primary qHTS assay for inhibitors of alpha-synuclein gene (SNCA) expression | Potency, µM (highest dose often 57.2 µM), for inactives: at the top dose activity change, negative = inhibition, hits mostly inhibitors | 140,000 tested, 0.17% active | HEK-293 SNCA-luciferase knock-in, luminescence, 24 h | AID 1671194, 2021;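 note: potency is the fitted concentration of half-maximal effect; plate controls were DMSO cells for no effect and cell-free wells for full effect; nearly all actives have a fitted effect of over 45% in size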
* marks the source's active call; other numbers are inactive results; [ ] = remark or other dose. Unless noted, calls come from the whole dose curve; as a rule, active = well fitted curve in the direction sought with a large enough effect; inconclusive = small, poorly fitted or top-dose-only effect, or another doubt; inactive = no such curve, though single readings can be large; an effect the other way counts as inactive or inconclusive.

`COc1ccc(NC(=O)c2cc3n(n2)CC(c2ccc4c(c2)OCO4)OC3)cc1` (configuration not stated) gave IP6K1 inhibitor 28.0, KDM5B inh inconclusive, HEK293 viab -7.6% and SNCA expr inh -2.8%.
Screening O=C(N[C@H]1CCN2C(=O)c3cc(-c4cccs4)ccc3NC(=O)[C@H]12)c1cccc(F)c1 returned IP6K1 inhibitor -9.7, KDM5B inh 28.2µM*, HEK293 viab -8.6% and SNCA expr inh 4.5%.
`O=C(Nc1ccc2c(c1)OCCO2)C1(CCO)CCN(c2ncccn2)C1` (configuration not stated) gave IP6K1 inhibitor 6.7, KDM5B inh inconclusive, HEK293 viab 10.1% and SNCA expr inh -7.2%.
COc1ccc(-c2ccnc3nc(CC(C)C)nn23)cc1OC was read as IP6K1 inhibitor 1.9, KDM5B inh 28.2µM*, HEK293 viab -1.3% and SNCA expr inh 26.9%.
Fc1ccccc1-c1noc(N2CCOCC2)n1 was read as IP6K1 inhibitor -0.8, KDM5B inh inactive, HEK293 viab -4.5% and SNCA expr inh 29.3%.
Screening CCCCOCCCNC(=O)c1cc(=O)c2ccccc2o1 returned KDM5B inh inactive.
Screening COc1cncc(-c2nc(-c3c(C)noc3C)cc3c2cc(C)n3CCN(C)C)c1 returned IP6K1 inhibitor -17.5, KDM5B inh 39.8µM*, HEK293 viab -26.6%[87.6 µM] and SNCA expr inh 25.2%[87.6 µM].
CCS(=O)(=O)N1CCCCCCNC(=O)[C@@H]2C[C@@H](C(=O)N3CCN(c4ccccn4)CC3)C[C@@H]21 was read as IP6K1 inhibitor -0.4, KDM5B inh inconclusive, HEK293 viab 4.3% and SNCA expr inh -7.6%.
Cc1cc(N2CCCCCC2)n2nc(-c3ccccc3)nc2n1 was read as KDM5B inh inactive.
For CC1(CCCCc2ccccc2)COc2ccc(C(=O)NC3CCOCC3)cc2N1 (configuration not stated) the results were IP6K1 inhibitor 9.9, KDM5B inh 35.5µM*, HEK293 viab 2.9%[87.6 µM] and SNCA expr inh inconclusive.
For COc1ccc(CN2C[C@@H]3C[C@@H](C(=O)O)N(C(C)=O)c4cccc(c43)C2=O)cc1 the results were IP6K1 inhibitor 5.5, HEK293 viab 10.6%[23.9 µM] and SNCA expr inh -1.0%[25.6 µM].
`O=C(NOCC(O)CO)c1cc(Br)c(F)c(F)c1Nc1ccc(I)cc1F` (configuration not stated) gave HEK293 viab -24.3% and SNCA expr inh 4.3%.
Screening CCOCC1(C)COc2ccc(C(=O)NCc3ccc(F)cc3)cc2N1 (configuration not stated) returned IP6K1 inhibitor 9.0, KDM5B inh inconclusive, HEK293 viab -7.9%[87.6 µM] and SNCA expr inh 6.7%[87.6 µM].
Screening CCOCCCNC(=O)NCC1Cn2cccc2CN1Cc1ccccc1 (configuration not stated) returned IP6K1 inhibitor -10.9, KDM5B inh 28.2µM*, HEK293 viab 10.8% and SNCA expr inh 4.7%.
`O=c1c2nc(-c3ccccc3)ccc2ncn1Cc1ccccn1` gave IP6K1 inhibitor 18.4, KDM5B inh 39.8µM*, HEK293 viab -4.9%[87.6 µM] and SNCA expr inh -18.6%[87.6 µM].
Screening CCc1noc(-c2cccn3c(CNC(=O)c4cc5ccccc5[nH]4)nnc23)n1 returned IP6K1 inhibitor 16.6, KDM5B inh inconclusive, HEK293 viab -7.0% and SNCA expr inh 66.1%.
For COCCN1C(=O)c2ccccc2C(C(=O)NCCc2ccccc2)C12CCCC2 (configuration not stated) the results were IP6K1 inhibitor -0.3, KDM5B inh inactive, HEK293 viab -11.1% and SNCA expr inh 67.2%.
`CCOc1ccc(C(=O)N2CCC3(CC2)CN(c2ncccn2)CC3CO)cc1` (configuration not stated) gave IP6K1 inhibitor -1.3, KDM5B inh 25.1µM*, HEK293 viab -17.8% and SNCA expr inh -10.8%.
For CS(=O)(=O)N1CCC(OC2CCN(C(=O)NCc3ccco3)CC2)CC1 the results were IP6K1 inhibitor 11.8, KDM5B inh inactive, HEK293 viab -5.3% and SNCA expr inh -0.8%.
Screening CCc1cc2c(SCC(=O)Nc3ccc(C(C)=O)cc3)ncnc2s1 returned KDM5B inh inactive.
For COc1ccc(-c2ccc3ncn(Cc4ccccn4)c(=O)c3n2)cc1F the results were IP6K1 inhibitor 5.5, KDM5B inh 35.5µM*, HEK293 viab -12.0%[87.6 µM] and SNCA expr inh 6.2%[87.6 µM].
For COc1ccc(CCc2nc3nccc(-c4ccc5c(c4)OCCCO5)n3n2)cc1OC the results were IP6K1 inhibitor 3.2, KDM5B inh inconclusive, HEK293 viab 5.4% and SNCA expr inh -12.5%.
For COCc1cc(NCC(O)COc2ccc(Cl)c(C)c2)ncn1 (configuration not stated) the results were IP6K1 inhibitor 48.8, KDM5B inh inactive, HEK293 viab 12.9% and SNCA expr inh 3.8%.
For O=C(Cn1nc(Cl)nc1Cl)c1ccc(Cl)cc1 the results were KDM5B inh inactive.
CN(CC[C@@H]1CC[C@H](O)[C@@H](C(=O)N(C)Cc2ccccc2)O1)Cc1ccccc1 was read as IP6K1 inhibitor -9.0, KDM5B inh inactive, HEK293 viab 1.3%[87.6 µM] and SNCA expr inh 10.6%[87.6 µM].
Screening N#Cc1ccc(CN2CCCCCCNC(=O)[C@@H]3C[C@@H](C(=O)N4CCc5ccccc5C4)C[C@@H]32)cc1 returned IP6K1 inhibitor 7.6, KDM5B inh 25.1µM*, HEK293 viab -23.1% and SNCA expr inh -17.5%.
For COc1cc2c(cc1OC)C(C[C@H]1CN(C(=O)N3CCOCC3)CC[C@H]1CC(=O)O)=NCC2 the results were IP6K1 inhibitor 4.1, KDM5B inh inactive, HEK293 viab 3.0% and SNCA expr inh -10.4%.
For COCCCn1c(C)cc(C(=O)N2CCCC(CO)CCNC(=O)CC2)c1C (configuration not stated) the results were IP6K1 inhibitor -10.1, KDM5B inh inactive, HEK293 viab 5.7% and SNCA expr inh -7.4%.
For Cc1ncoc1C(=O)NCC1Cn2cccc2CN1Cc1ccccc1 (configuration not stated) the results were IP6K1 inhibitor -9.9, KDM5B inh 28.2µM*, HEK293 viab 3.6% and SNCA expr inh -5.7%.
Screening CN1Cc2cccn2CC1CNC(=O)Cc1ccccc1 (configuration not stated) returned IP6K1 inhibitor -8.1, KDM5B inh 17.8µM*, HEK293 viab 3.4% and SNCA expr inh -18.5%.
Screening Cc1noc(C)c1-c1cc2cc(C(C)C)oc2c(-c2cccnc2)n1 returned IP6K1 inhibitor -7.1, KDM5B inh 31.6µM*, HEK293 viab 3.2%[87.6 µM] and SNCA expr inh 46.1%[87.6 µM].
Screening CCOc1ccc(-c2cc3c(=O)n(CCNC(=O)c4ccc(C)cc4)ccn3n2)cc1 returned IP6K1 inhibitor -1.9, KDM5B inh inactive, HEK293 viab 7.4% and SNCA expr inh 106.0%.
For O=C(O)Cn1ccc2cc(OCC3CCN(C(=O)Cc4ccccc4)CC3)cnc21 the results were IP6K1 inhibitor -3.9, KDM5B inh 39.8µM*, HEK293 viab 2.6%[87.6 µM] and SNCA expr inh -12.3%[87.6 µM].
For Nn1c(SCc2cccc(S(=O)(=O)N3CCOCC3)c2)nnc1-c1cccc(Cl)c1 the results were KDM5B inh inactive.
